Gli-Sufu antag = Gli-Sufu pathway antagonists, primary screen, luciferase luminescence, Sufu-KO-LIGHT cells, uHTS. Sufu-KO-LIGHT fibroblasts, Gli luciferase reporter luminescence. inhibition, % at 5 µM. hit rate 0.74% among 340,000. AID 588413, 2011;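 active = inhibition above about 55%, limit read from the data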
Shn3 inh set2 = reduction of Shn3 3'UTR firefly luciferase signal, primary screen, Schnurri-3 inhibitor project, cell-based, Clone20 osteoblasts, set 2; Clone20 osteoblast Shn3 3'UTR firefly luciferase, 24 h; hit rate 0.52% among 360,000; inhibition, % at 12.5 µM;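 active = mean inhibition of at least 75% with every replicate also reaching 75%; inconclusive = mean inhibition at least 75% but some replicate below; inactive = mean inhibition below 75%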
Jurkat NFkB inh = inhibitors of induced NF-kB luciferase reporter, primary screen, TCR NF-kB activation inhibitor project, cell-based, luminescence, uHTS; Jurkat, PMA/ionomycin-induced NF-kB luciferase reporter; inhibition, % at 4 µM; hit rate 0.53% among 330,000; in the data active = inhibition above about 50%
Mdm2-MdmX inh = inhibitors of human Mdm2-MdmX association, primary screen, cell-based, luminescence, split luciferase, SaOS-2, uHTS | SaOS-2 split-luciferase Mdm2/MdmX complementation | AID 485346, 2010 | hit rate 3% among 330,000 | inhibition, % at 8 µM;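 active = inhibition of at least 50% at 8 µM in the primary screen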
Target sequence (O15151 whole entry, looked up): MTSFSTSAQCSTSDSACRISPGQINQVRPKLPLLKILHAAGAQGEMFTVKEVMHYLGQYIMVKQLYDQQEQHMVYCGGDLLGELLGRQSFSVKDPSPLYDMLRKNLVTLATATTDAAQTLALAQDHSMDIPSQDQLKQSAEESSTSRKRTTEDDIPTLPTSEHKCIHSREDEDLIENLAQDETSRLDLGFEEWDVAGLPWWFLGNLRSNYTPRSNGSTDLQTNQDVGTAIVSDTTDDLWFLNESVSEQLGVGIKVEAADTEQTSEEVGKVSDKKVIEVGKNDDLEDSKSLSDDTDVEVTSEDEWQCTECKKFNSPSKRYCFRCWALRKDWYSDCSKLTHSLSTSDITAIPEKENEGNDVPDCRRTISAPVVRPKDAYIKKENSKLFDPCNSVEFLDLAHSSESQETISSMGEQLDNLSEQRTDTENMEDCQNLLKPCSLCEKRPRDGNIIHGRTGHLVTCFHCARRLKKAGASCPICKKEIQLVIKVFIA
Target sequence (Q00987 whole entry, looked up): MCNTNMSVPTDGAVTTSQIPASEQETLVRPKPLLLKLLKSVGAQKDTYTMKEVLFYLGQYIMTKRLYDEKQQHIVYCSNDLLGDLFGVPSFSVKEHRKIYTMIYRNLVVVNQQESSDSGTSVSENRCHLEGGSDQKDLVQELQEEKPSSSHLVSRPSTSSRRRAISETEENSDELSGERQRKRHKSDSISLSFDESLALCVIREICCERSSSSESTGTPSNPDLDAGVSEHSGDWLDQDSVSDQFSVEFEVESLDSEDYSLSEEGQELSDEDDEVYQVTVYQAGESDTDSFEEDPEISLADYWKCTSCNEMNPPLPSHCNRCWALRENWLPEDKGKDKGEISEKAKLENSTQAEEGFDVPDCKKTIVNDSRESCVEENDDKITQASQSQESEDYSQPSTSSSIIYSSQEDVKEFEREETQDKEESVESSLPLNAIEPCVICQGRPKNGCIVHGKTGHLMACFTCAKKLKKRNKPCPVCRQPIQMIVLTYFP
697 NFkB inh = inhibitors of PMA/ionomycin-induced NF-kB reporter, 697 cells, primary screen, B-cell NF-kB inhibitor project, cell-based, luminescence, uHTS | 697 B-cell NF-kB luciferase reporter, 16 h | inhibition, % at 4 µM | hit rate 0.33% among 330,000 | AID 435022, 2010; in the data active = inhibition above about 35%
Gli antag conf = Gli-SUFU pathway antagonists, confirmation, single concentration, luciferase luminescence, Sufu-KO-LIGHT cells; shares compounds with Gli-Sufu antag; Gli luciferase reporter; inhibition, % at 5 µM; hit rate 40% among 2,500; AID 602428, 2012;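 active = mean inhibition at 5 µM reaching about 45%, limit read from the data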
SufuKO cytotox = cytotoxicity in Sufu-KO-LIGHT cells, confirmation, cytotoxicity control for Gli-SUFU antagonist project, cell-based, ATP luminescence, single concentration. AID 651994, 2013. cytotoxicity, % at 5 µM. shares compounds with Gli-Sufu antag. hit rate 32% among 2,500;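 active = mean cytotoxicity at 5 µM above about 25%, limit read from the data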;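 note: cells exposed to compound overnight for roughly 16 to 18 hours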
Wnt3a cs = Wnt3a reporter signal inhibition, confirmation, counter-screen for Gli-SUFU antagonist project, Wnt-LIGHT cells, luminescence, single concentration. shares compounds with Gli-Sufu antag. Wnt3a-driven luciferase reporter. inhibition, % at 6.25 µM. hit rate 20% among 2,500. AID 651995, 2013;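 active = mean inhibition above about 25%, limit read from the data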
Each line names hits and unclear results; the compound was inactive in the other large screens (follow-up assays come after a bar, where shown). The list is not random: actives were taken first. Their share in the collection is about 3.8%.

COc1ccc(-n2ncc3c2CC(C)(C)CC3NC(=O)CN2CCOC2=O)cc1 (stereo not given)	Gli-Sufu antag 61 | Gli antag conf inactive | SufuKO cytotox inactive | Wnt3a cs inactive
Cn1c(=O)c2[nH]c(CCCCCCCCc3nc4ccccc4[nH]3)nc2n(C)c1=O	Gli-Sufu antag 56.6, Shn3 inh set2 85.6 (no result: Jurkat NFkB inh, Mdm2-MdmX inh, 697 NFkB inh) | Gli antag conf 66.2 | SufuKO cytotox 28.0 | Wnt3a cs inactive
Cc1sc2ncnc(NCC(C)(C)N3CCOCC3)c2c1C	Gli-Sufu antag 64 | Gli antag conf 58 | SufuKO cytotox 27 | Wnt3a cs inactive
Cc1oc(-c2ccc(Cl)cc2)nc1CN1CCCC(C(=O)NC2CC2)C1 (stereo not given)	none
O=c1[nH]c(C2CCN(S(=O)(=O)c3ccc(C(F)(F)F)cc3)CC2)nc2c1nnn2Cc1cccc(F)c1	Gli-Sufu antag 56 | Gli antag conf inactive | SufuKO cytotox 25 | Wnt3a cs inactive
Cc1sc2ncnc(NCC3COc4ccccc4O3)c2c1C (stereo not given)	Gli-Sufu antag 77 (no result: Jurkat NFkB inh, Mdm2-MdmX inh, 697 NFkB inh) | Gli antag conf 72 | SufuKO cytotox 34 | Wnt3a cs inactive
Cc1cc(C)n2nc(N)c(N=Nc3ccc(Cl)cc3)c2n1	Gli-Sufu antag 81 | Gli antag conf inactive | SufuKO cytotox inactive | Wnt3a cs inactive
CCOc1ccc(Br)cc1S(=O)(=O)Nc1cccc(S(=O)(=O)Nc2ccccc2C(=O)O)c1	Gli-Sufu antag 55 | Gli antag conf inactive | SufuKO cytotox inactive | Wnt3a cs inactive
O=C(CSc1ncccc1-c1nc2ccccc2[nH]1)NCc1ccco1	Gli-Sufu antag 58 | Gli antag conf inactive | SufuKO cytotox 27 | Wnt3a cs inactive
CCCNC(=O)C1(C)CCCN(Cc2ccc(-n3ccnc3)cc2)C1 (stereo not given)	none (no result: Gli-Sufu antag, Jurkat NFkB inh, Mdm2-MdmX inh, 697 NFkB inh)
Cn1ccc(C(=O)N/N=C/c2c[nH]c3ccccc23)n1	Gli-Sufu antag 97 | Gli antag conf inactive | SufuKO cytotox inactive | Wnt3a cs inactive
Nc1ccc(Br)cc1-c1nc2ccccc2[nH]c1=O	none | Gli antag conf 69 | SufuKO cytotox 34 | Wnt3a cs inactive
CC(=O)c1c(NC(=O)c2ccccc2)[nH]c(-c2ccccc2)nc1=S	none
CC1CN(C(=O)CCc2cc(C(C)(C)C)c(O)c(C(C)(C)C)c2)CC(C)O1 (stereo not given)	Gli-Sufu antag 66 | Gli antag conf 86 | SufuKO cytotox 31 | Wnt3a cs 29
COc1ccc(N2CCn3c2nc2c3c(=O)n(CCCc3ccccc3)c(=O)n2C)c(OC)c1	none | Gli antag conf 54.7 | SufuKO cytotox 34.8 | Wnt3a cs inactive
c1ccc(Cc2cc(-c3ccccc3)on2)cc1	Gli-Sufu antag 95.7 | Gli antag conf inactive | SufuKO cytotox inactive | Wnt3a cs inactive
Cc1ccc(C(=O)N/N=C\C=C\c2ccc(Br)cc2)cn1	none | Gli antag conf inactive | SufuKO cytotox inactive | Wnt3a cs inactive
Cc1cc(/C=C2/NC(=O)NC2=O)c(C)n1C	none
Cc1nn(C)c(C)c1/C=C/C(=O)c1ccc(Cl)cc1Cl	Gli-Sufu antag 64 | Gli antag conf 63 | SufuKO cytotox inactive | Wnt3a cs inactive
CN(CC(=O)Nc1cccc(F)c1)C(=O)CN1C(=O)C2CC=CCC2C1=O (stereo not given)	none
Cc1ccc(-c2nnc(NC(=O)c3ccco3)o2)c(C)c1	Gli-Sufu antag 73 | Gli antag conf inactive | SufuKO cytotox inactive | Wnt3a cs inactive
CSCCC(NS(=O)(=O)c1ccc(Br)cc1)C(=O)OCC(=O)NC1CC1 (stereo not given)	none | Gli antag conf inactive | SufuKO cytotox inactive | Wnt3a cs inactive
CN(C)S(=O)(=O)c1cccc(NC(=O)CCc2nc3cc(S(=O)(=O)N4CCOCC4)ccc3n2C)c1	none
CCN(CC)Cc1cc2ccccc2c2c1COC2	Gli-Sufu antag 94 | Gli antag conf inactive | SufuKO cytotox inactive | Wnt3a cs inactive
Cn1nc(-c2ccc(C(=O)N3CCN(Cc4ccccc4)CC3)cc2)c2ccccc2c1=O	none | Gli antag conf inactive | SufuKO cytotox inactive | Wnt3a cs inactive
COc1ccc(OCCOc2ccc(/C=C3\C(=N)N4N=C(C)SC4=NC3=O)cc2)cc1	none
O=C(c1ccc(Cl)cc1)N1CCN(c2ccnc3cc(Cl)ccc23)CC1	Gli-Sufu antag 67 (no result: Jurkat NFkB inh, Mdm2-MdmX inh, 697 NFkB inh) | Gli antag conf 69 | SufuKO cytotox inactive | Wnt3a cs inactive
COc1ccccc1NC(=O)CN(c1ccccc1)S(=O)(=O)c1ccccc1	none | Gli antag conf inactive | SufuKO cytotox inactive | Wnt3a cs inactive
CC(NC1c2ccccc2-c2ccccc21)c1ccccc1 (stereo not given)	none
CC1(C)Cc2ccccc2C2=C(C(=O)N3CCCCCC3)C(=O)C(=O)N21	Gli-Sufu antag 72.5 | Gli antag conf inactive | SufuKO cytotox inactive | Wnt3a cs inactive
COc1ccc(OC)c(C(=O)NC(CC(N)=O)c2ccc(NCCN3CCOCC3)c([N+](=O)[O-])c2)c1 (stereo not given)	Gli-Sufu antag 94 | Gli antag conf inactive | SufuKO cytotox inactive | Wnt3a cs inactive
COc1ccc(CCn2c(-c3ccc(OC)cc3)nc3c(c(=O)c4ccccc4n3C)c2=O)cc1	none
COC(=O)c1ccc(C(=O)OC)c(NC(=O)CSc2nnc(-c3ccccc3Cl)o2)c1	Gli-Sufu antag 98 | Gli antag conf inactive | SufuKO cytotox inactive | Wnt3a cs inactive
CC[C@@H](C)[C@H](C(CC(=O)N1CCCC1[C@@H](OC)[C@H](C)C(=O)N[C@H](Cc1ccccc1)c1nccs1)OC)N(C)C(=O)[C@H](NC(=O)[C@@H](C(C)C)N(C)C)C(C)C (stereo not given in full)	none (no result: Jurkat NFkB inh, Mdm2-MdmX inh, 697 NFkB inh) | Gli antag conf 70 | SufuKO cytotox 62 | Wnt3a cs 40
COc1ccccc1CN(Cc1nc2ccccc2c(=O)[nH]1)S(=O)(=O)c1ccc(C)cc1	none | Gli antag conf inactive | SufuKO cytotox inactive | Wnt3a cs inactive
Cc1ccc(S(=O)(=O)NCc2ccncc2)cc1	Gli-Sufu antag 71 | Gli antag conf 57 | SufuKO cytotox 33 | Wnt3a cs inactive
COc1ccc(CN2CCN(Cc3cccc(Oc4ccccc4)c3)CC2)c(OC)c1OC	none | Gli antag conf inactive | SufuKO cytotox 26 | Wnt3a cs inactive
COc1ccc(NC(=O)CN(c2ccc(F)cc2)S(=O)(=O)c2ccccc2)c(OC)c1	none
Cc1ccc(-c2c[n+](Cc3ccc(Cl)c(Cl)c3)c3n2CCC3)cc1	Gli-Sufu antag 84.6 | Gli antag conf 79.7 | SufuKO cytotox 26.4 | Wnt3a cs inactive
O=C1c2ccccc2/C(=C\c2ccc3[nH]ccc3c2)N1c1ccccc1	none
CCN(CC)S(=O)(=O)c1cc(NC(=O)[C@@H](NC(N)=O)C(C)C)ccc1C	none
COc1ccc2ccc(OCC(=O)NCC3CCCO3)cc2c1 (stereo not given)	none
COC(=O)c1ccccc1NC(=O)c1ccc2c(c1)OCCCO2	none
CC1CC(C)CN(C(=O)c2nn(C)c3c2CS(=O)(=O)c2ccccc2-3)C1 (stereo not given)	none | Gli antag conf inactive | SufuKO cytotox inactive | Wnt3a cs inactive
CCOc1c(CNCCN2CCOCC2)cccc1OC	none | Gli antag conf inactive | SufuKO cytotox inactive | Wnt3a cs inactive

From PubChem
